Activity calls are given as the source filed them. How the source made its calls: active means hit-call score of the fitted dose curve at least 0.9, where 1 is the maximum; inactive means score below 0.9.
Legend:
Settings in all cases: mRNA level, 48 h; actives raise or lower the signal
[1] = read-out: Cyclin D2 (CCND2), CCND2 (gene 894); assay: LTEA_HepaRG_CCND2: Life Technologies and Expression Analysis (LTEA) Assay for Cyclin D2 (CCND2) using HepaRG (AID 2283449)
Procedure, shortened: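 CCND2 transcript levels, quantified by qRT-PCR and normalised to three housekeeping genes, were fitted bidirectionally against 0.5% DMSO. HepaRG cultures were dosed 48 h in duplicate with an 8-point half-log series up to 100 uM.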

[2] = read-out: Cyclin Dependent Kinase Inhibitor 1A (CDKN1A), CDKN1A (gene 1026); assay: LTEA_HepaRG_CDKN1A: Life Technologies and Expression Analysis (LTEA) Assay for Cyclin Dependent Kinase Inhibitor 1A (CDKN1A) using HepaRG (AID 2283450)
Procedure, shortened: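 Read-out is CDKN1A mRNA by TaqMan qRT-PCR, normalized to three housekeeping genes and fitted in both directions against the DMSO baseline. Human HepaRG cells were treated 48 h with test chemicals up to 100 uM in half-log steps, 0.5% DMSO.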

[3] = read-out: Cyclin D1 (CCND1), CCND1 (gene 595); assay: LTEA_HepaRG_CCND1: Life Technologies and Expression Analysis (LTEA) Assay for Cyclin D1 (CCND1) using HepaRG (AID 2283451)
Description: LTEA_HepaRG is a cell based, multiplexed-readout assay that uses HepaRG, a human liver cell line, with measurements taken at 48 hours after chemical dosing on a 96-well plate.LTEA_HepaRG_CCND1 is one of 102 assay component(s) measured in the LTEA HepaRG cell culture assay. It is a marker of Cell proliferation, survival, death.Data from the assay component LTEA_HepaRG_CCND1 was analyzed into 1 endpoint. This assay endpoint, LTEA_HepaRG_CCND1, was analyzed with bidirectional fitting relative to DMSO as the negative control and baseline of activity. Using a type of inducible reporter, measures of mRNA induction for gain or loss-of-signal activity can be used to understand regulation of transcription factor activity. To generalize the intended target to other relatable targets, this assay endpoint is annotated to the cell cycle intended target family, where the subfamily is Cell proliferation, survival, death.
A total of 1060 chemcials from the ToxCast library were tested in eight-point concentration-response experiments. […] Fluidigm's 96.96 Dynamic ArrayTM (Fluidigm, Amsterdam, the Netherlands) technology was used for gene expression analyses by quantitative reverse transcription polymerase chain reaction (qRT-PCR, performed by Quintiles/Expression Analysis, Durham, NC)89. […]

[4] = read-out: catalase (CAT), CAT (gene 847); assay: LTEA_HepaRG_CAT: Life Technologies and Expression Analysis (LTEA) Assay for catalase (CAT) using HepaRG (AID 2283452)
Procedure, shortened: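 Expression of CAT was quantified by TaqMan qRT-PCR with ACTB/GAPDH/POLR2A normalization after 48 h chemical exposure of HepaRG. Eight-point half-log series, top 100 uM, in 0.5% DMSO; gain or loss fitted against vehicle.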

[5] = read-out: flavin-containing dimethylaniline monooxygenases 3 (FMO3), FMO3 (gene 2328); assay: LTEA_HepaRG_FMO3: Life Technologies and Expression Analysis (LTEA) Assay for flavin-containing dimethylaniline monooxygenases 3 (FMO3) using HepaRG (AID 2283453)
Procedure, shortened: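 Eight-point concentration-response in serum-free HepaRG cultures (top 100 uM, 0.5% DMSO, 48 h). Read-out: FMO3 mRNA level normalized to three endogenous control genes, fitted bidirectionally versus vehicle.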

[6] = read-out: Cytochrome P450 (CYP1A1), CYP1A1 (gene 1543); assay: LTEA_HepaRG_CYP1A1: Life Technologies and Expression Analysis (LTEA) Assay for Cytochrome P450 (CYP1A1) using HepaRG (AID 2283454)
Procedure, shortened: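 HepaRG, 48 h post-plating switched to serum-free induction medium; 8-pt conc-response (top 100 uM, half-log, 0.5% DMSO), duplicates, 48 h. Lysis in RLT, TaqMan qRT-PCR for CYP1A1; gain or loss vs DMSO.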

[7] = read-out: CFLAR gene, CFLAR (gene 8837); assay: LTEA_HepaRG_CFLAR: Life Technologies and Expression Analysis (LTEA) Assay for CFLAR gene using HepaRG (AID 2283455)
Procedure, shortened: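 Transcript level by qRT-PCR (normalized to ACTB, GAPDH and POLR2A) after 48 h chemical exposure of HepaRG cells, top concentration 100 uM with half-log steps, 0.5% DMSO vehicle, duplicates; fitted bidirectionally against DMSO baseline.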

[8] = read-out: Forkhead box O1 (FOXO1), FOXO1 (gene 2308); assay: LTEA_HepaRG_FOXO1: Life Technologies and Expression Analysis (LTEA) Assay for Forkhead box O1 (FOXO1) using HepaRG (AID 2283456)
Procedure, shortened: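 FOXO1 transcript quantified by qRT-PCR after 48 h chemical exposure (top 100 uM, half-log steps, 0.5% DMSO) of HepaRG cells, housekeeping-normalized (ACTB/GAPDH/POLR2A). Changes fitted in both directions relative to vehicle.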

[9] = read-out: growth arrest and DNA damage 45 (GADD45A), GADD45A (gene 1647); assay: LTEA_HepaRG_GADD45A: Life Technologies and Expression Analysis (LTEA) Assay for growth arrest and DNA damage 45 (GADD45A) using HepaRG (AID 2283458)
Procedure, shortened: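 HepaRG, 48 h exposure, 8 conc. (top 100 uM, half-log steps), 0.5% DMSO vehicle, duplicates. Read-out: qRT-PCR mRNA level, housekeeping-normalized (ACTB/GAPDH/POLR2A). Curves fit bidirectionally vs DMSO baseline.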

Measured: outcome

O=C(O)c1ccc([N+](=O)[O-])cc1
inactive: [1] | [2] | [3] | [4] | [5] | [6] | [7] | [8] | [9]

Reference: PubChem BioAssay (EPA / NIEHS)
